Results with a measured potency or affinity are listed apart. Activity calls are given as the source filed them.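 The calls were made as follows: active = signal-lowering compounds whose fitted half-maximal concentration is at or below twice the top tested dose in every run; inconclusive = runs disagree, flat 30 to 70% inhibition, or poor curve fit; inactive = the rest.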
These compounds were tested against Protein S100-A4 (Homo sapiens) (UniProt P26447) (assay: human S100A4 peptide interaction inhibition curves – biochemical, fluorescence polarization, cherry-picked hits, dose response (AID 687001)). Details: FP, S100A4/TAMRA-myosin IIA peptide binding; series mostly up to 11 µM.
Sequence of Protein S100-A4 (Homo sapiens) (P26447 whole entry, looked up): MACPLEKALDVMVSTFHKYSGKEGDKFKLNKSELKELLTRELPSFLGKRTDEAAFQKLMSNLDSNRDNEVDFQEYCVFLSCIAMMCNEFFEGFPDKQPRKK

outcome, inactive:
O=C(c1ccc2c(c1)OCO2)N1CC(=O)N2[C@@H](CO)[C@H](c3ccc(C#Cc4ccccc4)cc3)[C@@H]2C1
CCOC(=O)Cc1csc(NC(=O)c2c(-c3ccccc3)noc2C)n1
CN1c2ccc(-c3cccc(C#N)c3)cc2[C@H]2[C@H](CCN2S(=O)(=O)c2ccccc2F)[C@H]1CO
CC1NC2(C(=O)N(Cc3ccccc3)c3ccccc32)C2C(=O)N(c3ccccc3)C(=O)C12 (centres undefined)
NC(=O)NC(Cc1ccccc1)C(=O)NCCCSc1ccccc1 (centres undefined)
CC(C)CC#Cc1cnc2c(c1)C(=O)N([C@H](C)CO)C[C@@H](C)[C@H](CN(C)S(C)(=O)=O)O2
CCN1C(=O)c2ccccc2S(=O)(=O)c2ccc(C(=O)NCC(OC)OC)cc21
CC(C)NC(=O)N(C)C[C@H]1Oc2ccc(NS(=O)(=O)c3ccc(F)cc3)cc2C(=O)N([C@H](C)CO)C[C@@H]1C
OC(CNC1CCCCCC1)COc1cccc2ccccc12 (centres undefined)
Cc1[nH]c2ccccc2c1CC(=O)Nc1ccc(Nc2cccnc2)c(Br)c1
O=C(Nc1ccc2c(c1)CN(Cc1ccco1)CC2)C1CCCO1 (centres undefined)
CC1(C)CC2CC(C)(CN2/C=N/c2sc3c(c2C#N)CC(C)(C)NC3(C)C)C1 (centres undefined)
CC(NC(=O)COC(=O)c1cc([N+](=O)[O-])ccc1N1CCOCC1)c1ccc(F)cc1 (centres undefined)
CNC[C@@H]1OCCCC[C@H](C)Oc2ccc(NS(C)(=O)=O)cc2C(=O)N([C@@H](C)CO)C[C@@H]1C
CCOc1ccc(NC(=O)CSc2nccn(-c3ccc4c(c3)OCCO4)c2=O)cc1
COc1ccccc1NC(=O)N[C@H]1C=C[C@H](CC(=O)N2CCC(Cc3ccccc3)CC2)O[C@@H]1CO
COC(=O)Cc1c(C)nc(SCc2ccccc2)[nH]c1=O
CCCCOc1ccc(S(=O)(=O)N2CCN(c3ccc(N4CCN(CC)CC4)nn3)CC2)cc1
CCCNC(=O)N1CC(=O)N2[C@H](CO)[C@@H](c3ccc(-c4ccc(F)cc4)cc3)[C@H]2C1
COc1ccc(C(CNC(=O)CNC(=O)c2ccc(F)cc2)N2CCCC2)cc1 (centres undefined)
C[C@@H]1CCCCO[C@@H](CN(C)C(=O)C2CCCCC2)[C@@H](C)CN([C@H](C)CO)C(=O)c2cc(NC(=O)CCCCCC(=O)Nc3ccccc3N)ccc2O1
CCCC(=O)Nc1ccc2c(c1)OC[C@@H](C)N(C(=O)c1cnccn1)C[C@@H](C)[C@H](OC)CN(C)C2=O
N/C(=N\OC(=O)CCn1cccc(C(F)(F)F)c1=O)c1ccc(OC(F)(F)F)cc1
CCn1c(SCC(=O)O)nnc1-c1ccc2[nH]c(C)c(C)c2c1
O=C(C[C@@H]1CC[C@@H](NC(=O)Cc2cccnc2)[C@H](CO)O1)Nc1ccc(-c2ccccc2)cc1
Cc1ccc(S(=O)(=O)Nc2ccc3c(c2)C(=O)N([C@H](C)CO)C[C@@H](C)[C@H](CN(C)S(C)(=O)=O)OCCCC[C@@H](C)O3)cc1
CCOc1ccc(NC(=O)CN(C)C(=O)c2cccc3ccccc23)cc1OCC
CN1C(=O)c2cc(NC(=O)Cc3cccs3)ccc2OC[C@H]2O[C@H](CC(=O)N[C@H]3CCN(Cc4ccccc4)C3)CC[C@@H]21
CC(C(=O)NC1CCCCC1)N1C(=O)c2cccc3cccc1c23 (centres undefined)
Cc1ccc(S(=O)(=O)NCC[C@@H]2CC[C@@H](NC(=O)C3CCOCC3)[C@H](CO)O2)cc1
CCCc1cn(CC[C@@H]2CC[C@H](NC(=O)C3CCCC3)[C@H](CO)O2)nn1
COc1ccc2c(c1)CCC/C2=N\Nc1nc(C(=O)NN)cs1
O=C(C[C@H]1CC[C@@H]2[C@H](COC[C@@H](O)CN2C(=O)Nc2ccc(F)cc2)O1)NCCc1ccccc1
Cc1oc(-c2ccccc2Cl)nc1CSCC(=O)O
O=C(CNC(=O)c1ccc(Cl)cc1Cl)OCc1cn2cc(Br)ccc2n1
COc1ccccc1CN1CCNC(=O)C1CC(=O)NCCCN1CCOCC1 (centres undefined)
COc1ccc(NC(=O)N(C)C[C@H]2Oc3ccc(N(C)C)cc3C(=O)N([C@@H](C)CO)C[C@@H]2C)cc1
CC(C)NC(=O)c1ccc(COc2cc(Cl)ccc2Cl)o1
O=C1O[C@@H](c2ccccc2)C[C@@H](O)C(=O)CCCCc2ccccc21

— PubChem BioAssay AID687001 (Broad Institute, 2013)
